Compound activity deposited in PubChem BioAssay by National Center for Advancing Translational Sciences (NCATS).
Cycloheximide cs: Cycloheximide Counterscreen for Small Molecule Inhibitors of Shiga Toxin. max response, %. hit rate 12% among 300,000. cell reporter, cycloheximide protein synthesis inhibition counterscreen; in the data active = max response mostly above about 13%, no sharp cut-off; inactive = mostly below about 14%; also: read at 38.3 µM for the half of the compounds with a filed dose
AMA1-RON2 inh: qHTS for Inhibitors of AMA1-RON; Towards Development of Antimalarial Drug Lead: Primary Screen; Potency, µM (titrated, usually from 58.2 µM), hits mostly inhibitors; AID 720542, 2013; Plasmodium falciparum AMA1 (3D7) - RON2 peptide interaction; hit rate 0.2% among 360,000; AlphaScreen AMA1-biotinylated RON2 peptide binding; also: nearly all actives have a fitted effect of over 45% in size
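AMA1 (3D7) with his tag at 25 nM final met compounds first, then biotinylated RON2 peptide at 25 nM; detection used donor plus acceptor beads, 10 µg/mL apiece, read by AlphaScreen after 30 min at room temperature.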
Shiga inhibitor: A qHTS for Small Molecule Inhibitors of Shiga Toxin. Vero cells, Shiga toxin protein synthesis inhibition reporter. inhibition, % at 38.7 µM. hit rate 9.2% among 290,000; in the data active = inhibition mostly above about 28%, no sharp cut-off; inactive = mostly below about 43%
SARS PLpro yeast: qHTS of Yeast-based Assay for SARS-CoV PLP; S. cerevisiae expressing SARS-CoV PLpro, growth rescue; Potency, µM (series often up to 32.9 µM), actives largely listed as activators; hit rate 0.19% among 330,000; AID 485353, 2010; calls by dose curve; also: nearly all actives have a fitted effect of over 55% in size
Pf growth 48h: Primary qHTS for delayed death inhibitors of the malarial parasite plastid, 48 hour incubation; hit rate 5.9% among 310,000; Potency, µM (top dose mostly 28.7 µM), usual class: inhibitors; P. falciparum luciferase growth in erythrocytes, 48 h; AID 504832, 2011
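Parasite viability was followed by luminescence of a genomically integrated firefly luciferase. Cultures held 0.1% parasitemia at 2% hematocrit (final), incubated under 5% CO2 at 37 C.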
Pf growth 96h: Primary qHTS for delayed death inhibitors of the malarial parasite plastid, 96 hour incubation. AID 504834, 2011. hit rate 6.9% among 320,000. Potency, µM (titrated, usually from 28.7 µM), usual class: inhibitors. P. falciparum luciferase reporter growth, 96 h
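Parasite growth measured via integrated firefly luciferase reporter in P. falciparum. Infected erythrocytes at 2% hematocrit, 0.05% parasitemia final were treated 96 hours at 37 C under 5% CO2, and luminescence was read.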
Numbers stand for hits; - = inactive; ? = inconclusive; . = no result given; + = active, no number; [ ] = remark or other dose. An excerpt weighted towards active compounds, which were near 19% of everything screened. Unless noted, calls follow the shape of the dose curve; as a rule, active = well fitted curve in the direction sought with a large enough effect; inconclusive = small, poorly fitted or top-dose-only effect, or another doubt; inactive = no such curve, though single readings can be large; an effect the other way counts as inactive or inconclusive.

SMILES	Cycloheximide cs	AMA1-RON2 inh	Shiga inhibitor	SARS PLpro yeast	Pf growth 48h	Pf growth 96h
CCOC(=O)NC1(NCc2ccccc2)Oc2ccccc2O1	15.6	-	-	-	?	?
O=C(CS(=O)CC(=O)N(CC(=O)NC1CCCC1)c1ccc2c(c1)OCCO2)Nc1ccc(F)cc1 (centres undefined)	-	-	-	-	-	?
COc1cc(/C=N/NC(=O)CN2CCCCC2)ccc1OCc1ccccc1	28.5	-	+	-	-	-
Cc1cc(C)nc(/N=C(\N)Nc2ccc(C(C)C)cc2)n1	14.4	-	-	-	?	11.7µM
COc1ccc(-c2noc(COC(=O)c3ccco3)n2)cc1OC	.	-	.	-	-	-
Cn1nc(OC(=O)Nc2ccc(Cl)cc2)cc1C(F)(F)F	17	.	-	-	-	.
Cc1ccc(-c2csc(N3CCN(c4ccc5nc(-c6ccncc6)n(CCN6CCCCC6)c5c4)CC3)n2)cc1	-	-	-	-	1.5µM	?
CCN(CC)c1ccc(-c2nc3cnccn3c2NC2CCCC2)cc1	-	-	-	-	?	?
c1ccc(-c2nc(-c3ccc(-c4ccon4)s3)no2)cc1	34	-	61	-	-	-
Nc1ccc(Br)c2c1C(=O)c1ccccc1C2=O	28.4	?	-	-	?	-
O=C1C(=O)c2cccc3cccc1c23	-	-	-	-	10.4µM	6.57µM
O=C(CN(Cc1ccco1)C(=O)c1ccccc1)Nc1ccc(Cl)c(Cl)c1	-	-	-	-	-	-
O=C(NC(C(=O)N/N=C/c1cc([N+](=O)[O-])ccc1O)c1n[nH]c(=O)c2ccccc12)c1ccccc1 (centres undefined)	-	?	-	-	?	?
COCCn1c(SCC(=O)c2ccc3c(c2)OCCO3)nnc1-c1ccco1	-	-	-	-	-	-
COc1cccc(OCC(=O)Nc2ccccc2C(=O)Nc2ccc(C(=O)O)cc2)c1	-	-	-	-	?	-
NC(=O)CC(NC(=O)Cc1cccc2ccccc12)c1ccc(NCc2ccc(F)c(F)c2)c([N+](=O)[O-])c1 (centres undefined)	-	-	-	-	?	-
Cc1nc2ncnn2c(N2CCCC(C(=O)Nc3ccc4c(c3)CCC4)C2)c1C (centres undefined)	-	-	-	-	5.2µM	-
CCc1cccc(NC(=O)Cn2c(=O)oc3cc(S(=O)(=O)N4CCOCC4)ccc32)c1	-	-	-	-	.	?
CC(C)NC(=S)NCc1cccs1	-	-	-	-	-	-
COc1ccc(C2=NOC(C(=O)N3CCCc4ccccc43)C2)cc1 (centres undefined)	23	-	-	-	-	-
CC12CCC(C(=O)N/N=C/c3ccc(O)cc3)(OC1=O)C2(C)C (centres undefined)	-	-	-	-	-	-
O=C(Cc1cccs1)N/N=C/C=C\c1ccccc1[N+](=O)[O-]	32.7	-	84.7	-	-	?
Cc1ccc2nc(-c3ccc(NS(=O)(=O)c4ccc(F)c(F)c4)cc3)sc2c1	64	-	96	-	-	-
CCOc1cc(/C=N/NS(=O)(=O)c2ccccc2)ccc1OS(=O)(=O)c1ccc(C)cc1	-	-	-	-	.	?
O=C(c1ccc2oc(Cc3ccc(Cl)cc3)nc2c1)N1CCCCC1CCO (centres undefined)	-	-	-	-	-	?
SMILES	Cycloheximide cs	AMA1-RON2 inh	Shiga inhibitor	SARS PLpro yeast	Pf growth 48h	Pf growth 96h
CCOC(=O)C1(Cc2ccccc2C)CCCN(C(=O)c2ccnn2C)C1 (centres undefined)	-	-	-	-	-	?
CCC(=O)Nc1cccc(NC(=S)NC(=O)c2ccc(Cl)cc2Cl)c1	42	-[2.32 µM]	-	-	-	?
O=C(/C=C/c1ccccc1Cl)Nc1ccncc1	24.7	-	66.8	-	-	-
CCN1C(=O)N(CC)c2cccc3cccc1c23	-	-	-	-	-	?
COc1ccc(-c2c(C(F)(F)F)nn(C)c2NC(=O)CSCC(=O)O)cc1	-	-	-	-	-	-
c1ccc2c(Nc3nc4c(s3)CCCC4)cccc2c1	45	-	112	-	-	-
O=C(Oc1c(Cl)cc(Cl)c2ccccc12)N1CCCC1	-	-	-	-	?	?
CCCN(CC(=O)Nc1ccccc1OC)C(=O)c1cc(-c2ccccc2)nn1-c1ccccc1	.	-	.	-	?	?
Cc1cccc(OC(=O)NCCOC(=O)N(O)c2ccc(Cl)cc2)c1	-	-	-	-	-	7.4µM
C=CCOc1c(Br)cc(/C=N/Nc2ccc(C(=O)O)cc2)cc1OCC	79	-	+	-	-	-
CC1CCCCC1NC(=O)Cn1c(=O)oc2cc(S(=O)(=O)N3CCCC3)ccc21 (centres undefined)	-	-	-	-	-	10µM
Cc1ccc(S(=O)(=O)N2CC(C)N(C(=O)N3CCOCC3)C2C)cc1 (centres undefined)	-	-	-	-	-	-
O=C(CCl)N=c1sccn1Cc1cccc2ccccc12	-	-	-	-	?	1.47µM
Cc1cccc[n+]1CC(=O)N1c2ccccc2Sc2ccccc21	-	-	-	?	3.7µM	-
CC(=O)Nc1cc(-c2ccccc2)cn2c(-c3ccc(F)cc3)cnc12	.	-	.	.	.	.
CCC1(c2ccc(Cl)cc2)NC(=O)N(CC(=O)NC2CCCC(C)C2C)C1=O (centres undefined)	.	-	.	-	?	-
C=CCN1C(=O)/C(=C/c2ccc3c(c2)CCCN3CCC)C(=O)NC1=S	11	-	-	-	-	-
CN(C)C(=O)C1Cc2ccccc2CN1S(=O)(=O)c1ccc(F)cc1 (centres undefined)	-	-	-	-	-	4.1µM
S=C(c1ccc(-c2cc(Cl)ccc2Cl)o1)N1CCCCC1	-	-	-	-	-	-
CC(=O)N1CCN(S(=O)(=O)c2cccc(C(=O)N(Cc3ccccc3)c3cccc(C)c3)c2)CC1	.	-	.	-	?	8.3µM
COc1cccc(CN2CCNC(=O)C2CC(=O)NCCOc2cccnc2)c1 (centres undefined)	-	-	-	-	-	-
CCOc1cc(NC(=O)C(C)C)c(OCC)cc1NC(=O)Nc1ccccc1	-	-	.	-	-	12µM
Cc1ccc(NC(=O)C2(C)CCN2C(=O)CC(c2ccccc2)c2ccccc2)cc1 (centres undefined)	.	-	.	.	.	.
COc1ccc(Nc2nc(N3CCCC3)c3ccccc3n2)cc1	-	?	-	-	3.29µM	-
CC1CCN(C(=O)COC(=O)[C@H](C)NS(=O)(=O)/C=C/c2ccccc2)CC1	-	-	-	-	-	.
SMILES	Cycloheximide cs	AMA1-RON2 inh	Shiga inhibitor	SARS PLpro yeast	Pf growth 48h	Pf growth 96h
O=C1C=C(c2ccccc2)C(c2ccccc2)C1 (centres undefined)	.	-	.	.	.	.
Cc1ccc(N(C(=O)c2ccc(S(=O)(=O)N3CCOCC3)cc2)C2C=CS(=O)(=O)C2)cc1 (centres undefined)	-	-	-	-	-	8.3µM
C/C(=N\NC(=S)NCc1ccccc1)c1ccc2c(c1)OCCO2	-	-	92.8	-	-	?
O=C(Nc1ccccc1OC(F)F)c1ccc(-n2cncn2)c([N+](=O)[O-])c1	.	-	.	-	?	-
Cc1ccc(N2C(=O)CCC(C(=O)O)C2c2cccs2)cc1 (centres undefined)	-	-	-	?	-	?
O=C(O)C1CCCCC1C(=O)NCCc1ccc(F)cc1 (centres undefined)	-	-	-	-	-	9.3µM
CCOC(=O)C1(Cc2ccccc2C)CCCN(S(=O)(=O)c2cccnc2)C1 (centres undefined)	-	-	-	-	9.3µM	10µM
Nc1nc(CSc2ccc(Cl)cc2)nc(N2CCCCC2)n1	-	-	-	-	-	-
CC(C)C(C)(C#N)NC(=O)CSc1nnc(-c2ccncc2)n1Cc1ccccc1 (centres undefined)	-	-	-	-	?	3.7µM
Cn1c(=O)c2[nH]c(CCCc3nc4ccccc4[nH]3)nc2n(C)c1=O	.	-	.	.	.	.
